Screens deposited in PubChem BioAssay by Broad Institute.
Shown are actives, neighbours in structure and some others; about 3.1% of the full set was active somewhere.
RAD54 inh – inhibitors of human RAD54 branch migration; Q92698; RAD54 Holliday junction branch migration, FAM/BHQ fluorescence; inhibition, % at 10.4 µM; 0.14% of 360,000 active;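 active = mean normalized replicate activity at least 40 and at least half of replicates scoring 40 or more; inconclusive = only one of the two criteria met; inactive = mean below 40 and under half of replicates reaching 40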;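 note: 0% = median of neutral control wells and 100% = median of positive control wells; inhibitors cause a drop in the FAM fluorescence signal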
DENV2 CPE rescue – DENV2-induced cell death inhibition; DENV2-infected cells, cytopathic effect rescue, plate reader; CPE inhibition, % at 9.99 µM; 1.7% of 350,000 active; in the data active = CPE inhibition above about 20%, passing the limit was not always enough; inconclusive = no clear call, values can overlap the other calls; tested in BHK-21 cells;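 note: 0% = median of neutral control wells and 100% = median of positive control wells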
RAD52 anneal inh – blocks human RAD52 DNA annealing. AID 651710. recombinant RAD52 DNA annealing, FRET fluorescence. P43351. 0.46% of 360,000 active. inhibition, % at 18.7 µM;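 active = every replicate showing at least 50% inhibition; inconclusive = mean inhibition at least 50% but not in every replicate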
MLL AF4-AF9 inh – MLL-AF4/AF9 protein interaction inhibition. P42568. AlphaScreen, biotin-AF4 peptide binding to FLAG-AF9. inhibition, % at 10 µM. 0.47% of 350,000 active. AID 651704;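 active = every replicate reaching a set inhibition limit, whatever the replicate mean, cut at about 25% in these data; inconclusive = mean inhibition reaches that limit but some replicates miss it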;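 note: 0% = plate neutral control median and 100% = total signal loss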
INS-1E GSIS act – GLuc luminescence reporter in INS-1E cells, primary screen for activators of glucose-dependent secretion of insulin. 0.61% of 370,000 active. INS-1E GLuc reporter insulin secretion, 2-3 h. activation, % at 16.6 µM;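 active = lowest replicate activation of at least 40%, so every replicate reaches that level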;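 note: 0% = median of neutral control wells and 100% = median of IBMX positive control wells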
dFosB activator – mouse delta FosB homodimer activation; purified delta FosB, TAMRA-CDK5 oligo fluorescence polarization; percent of positive-control signal above neutral wells; activation, % at 25 µM; 0.99% of 340,000 active; AID 493131;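 active = mean activation above about 17%, with every replicate also reaching it, limit read from the data, passing the limit was not always enough; inconclusive = only one of the two conditions met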
Target sequence (P13346 whole entry, looked up): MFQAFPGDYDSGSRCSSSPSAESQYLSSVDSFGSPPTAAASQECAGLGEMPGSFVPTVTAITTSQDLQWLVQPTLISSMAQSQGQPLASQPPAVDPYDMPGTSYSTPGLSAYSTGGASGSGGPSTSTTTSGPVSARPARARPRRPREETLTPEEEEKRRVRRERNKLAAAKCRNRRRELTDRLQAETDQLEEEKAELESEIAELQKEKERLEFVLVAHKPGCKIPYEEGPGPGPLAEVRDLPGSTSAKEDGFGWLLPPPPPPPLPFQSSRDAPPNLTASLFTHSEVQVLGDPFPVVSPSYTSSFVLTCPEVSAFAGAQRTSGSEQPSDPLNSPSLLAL
Numbers without * were called inactive; ? = inconclusive; . = not tested or not shown.

SMILES	RAD54 inh	DENV2 CPE rescue	RAD52 anneal inh	MLL AF4-AF9 inh	INS-1E GSIS act	dFosB activator
C[C@@H]1CN([C@H](C)CO)C(=O)Cc2cc(NC(=O)CCC(F)(F)F)ccc2O[C@@H]1CN(C)CC1CC1	6.9	-3.7	1.4	-1.0	-1.9	.
C[C@@H]1CN([C@H](C)CO)C(=O)Cc2cc(NC(=O)Cc3ccccc3)ccc2O[C@H]1CN(C)Cc1ccc(Cl)c(Cl)c1	3.1	27.5*	10.2	-0.6	-21.2	.
C[C@@H]1CCCCO[C@@H](CN(C)C(=O)c2ccccc2)[C@@H](C)CN([C@@H](C)CO)C(=O)c2cc(NS(=O)(=O)c3ccc(Cl)cc3)ccc2O1	-0.6	21.1*	14.7	-1.6	-12.9	.
C[C@H](CO)N1C[C@H](C)[C@@H](CN(C)C(=O)Nc2ccccc2)Oc2ccc(NC(=O)Cc3cn(C)c4ccccc34)cc2CC1=O	-21.1	11.6	10.7	2.0	-9.6	.
COCC(=O)Nc1ccc2c(c1)OC[C@H](C)N(Cc1ccccc1OC)C[C@H](C)[C@@H](OC)CN(C)C2=O	.	21.6*	-5.4	-0.5	-1.9	.
CO[C@H]1CN(C)C(=O)c2ccc(NC(=O)NC(C)C)cc2OC[C@@H](C)NC[C@@H]1C	1.2	3.6	5.2	-2.7	1.5	.
O=C(NCc1ccccc1)C1=C[C@@H](C2CC2)C[C@@H](OCCCCO)O1	1.3	-14.5	-8.7	-4.7	.	7.3
COc1ccc(CCNC(=O)C(C)Sc2ccc(C)cc2)cc1OC (stereo not drawn)	.	.	.	.	53.1*	-4.1
Cc1csc(NC(=O)COCC(=O)O)c1-c1nc2ccccc2s1	9.4	1.4	-6.3	-4.9	-32.4	-1.3
CO[C@H]1CN(C)C(=O)c2cc(NC(=O)NC3CCCCC3)ccc2OC[C@@H](C)N(C)C[C@@H]1C	5.0	-1.8	2.6	0.3	22.0	.
CO[C@@H]1CN(C)C(=O)c2cc(NC(=O)CC(F)(F)F)ccc2OC[C@H](C)NC[C@@H]1C	.	0.3	-181.0	8.4	2.4	.
C[C@@H]1CN([C@H](C)CO)C(=O)c2cccc(NC(=O)CCCCCC(=O)Nc3ccccc3N)c2O[C@@H]1CN(C)Cc1ccc(-c2ccccc2)cc1	.	36.5*	-33.6	-4.0	-19.8	.
CC(C)C(=O)Nc1cccc(NC(=S)NC(=O)c2ccc3c(c2)OCO3)c1	9.5	3.2	5.7	-5.5	2.9	1.6
O=C(c1cccc(F)c1)N1CC2(C1)[C@@H](c1ccccc1)[C@@H](CO)N2C(=O)C1CCCC1	.	77.6*	-11.0	-2.9	-19.7	.
C[C@H](CO)N1C[C@H](C)[C@@H](CN(C)C)Oc2ncc(C#CCN(C)C)cc2C1=O	1.2	14.1	14.3	-1.3	18.0	.
Cc1ccc(C(=O)c2ncc[nH]2)cc1	0.4	51.9*	-2.8	1.7	22.4	-5.9
C[C@H](CO)N1C[C@H](C)[C@H](CN(C)Cc2ccc(C(=O)O)cc2)Oc2ccc(NS(=O)(=O)c3ccc(Cl)cc3)cc2C1=O	4.1	14.5	11.7	-1.9	15.9	.
COc1ccc(NC(=O)N(C)C[C@H]2OCCCC[C@H](C)Oc3ccc(NC(=O)c4ccccc4)cc3C(=O)N([C@H](C)CO)C[C@H]2C)cc1	.	-5.0	36.3	-0.4	-6.8	.
CCCC1CC(CCc2ccccc2)OS(=O)(=O)N1 (stereo not drawn)	1.9	40.2*	0.5	-4.9	-16.5	3.5
CNC[C@H]1Oc2c(NS(=O)(=O)c3ccc(Cl)cc3)cccc2C(=O)N([C@H](C)CO)C[C@H]1C	0.9	79.5*	-2.8	-2.1	9.1	.
C[C@@H](NC(=O)C[C@H]1C=C[C@H](NC(=O)C2CC2)[C@@H](CO)O1)c1ccccc1	1.2	1.6	-9.1	-1.5	-3.1	.
CO[C@H]1CN(C)C(=O)c2cc(NC(=O)CC(F)(F)F)ccc2OC[C@H](C)N(CC2CC2)C[C@H]1C	.	54.4*	.	.	-6.7	.
Cc1cccnc1NC(=O)c1ccc(S(=O)(=O)N2CCCC2)cc1	4.9	64.6*	-8.3	-0.4	.	.
OCCSCC(O)CC(O)c1ccccc1 (stereo not drawn)	-12.6	-3.0	0.1	-2.5	.	.
Cc1ccccc1S(=O)(=O)N1CC[C@@H]2[C@@H](CO)Nc3ccc(-c4ccccc4F)cc3[C@@H]21	-6.9	42.0*	-1.7	3.6	-2.6	.
SMILES	RAD54 inh	DENV2 CPE rescue	RAD52 anneal inh	MLL AF4-AF9 inh	INS-1E GSIS act	dFosB activator
CCCN1CCN(C(=O)Cn2c(=O)oc3cc(S(=O)(=O)NCc4ccccc4)ccc32)CC1	0.2	-5.0	-9.7	7.4	23.0	6.1
O=C(NCCN1CCN(C(=O)c2ccccc2Cl)CC1)C(=O)NCc1ccccc1	-2.9	-1.9	-2.2	-2.6	159.8*	-2.0
Nc1nc(Nc2cccc(Cl)c2)nc(NCc2ccco2)c1[N+](=O)[O-]	.	-3.7	-39.7	1.3	15.3	58.4*
Cc1noc(C)c1S(=O)(=O)Nc1ccc2c(c1)C(=O)N([C@@H](C)CO)C[C@H](C)[C@H](CN(C)S(C)(=O)=O)O2	-7.4	4.4	0.9	-3.6	14.3	.
CO[C@@H]1CN(C)C(=O)c2cc(NC(=O)c3ccccc3F)ccc2OC[C@H](C)N(C(C)=O)C[C@H]1C	-1.7	8.1	1.2	-1.8	7.9	.
COc1ccc2c3c([nH]c2c1)[C@@H](CO)N(Cc1ccccn1)CC31CN(Cc2cccc(F)c2)C1	.	15.9	.	11.7	-9.3	.
COc1ccc(/C=N/n2cnc3c([nH]c4ccc(F)cc43)c2=O)cc1CN1CCCC1	.	-4.0	-25.4	1.3	5.2	-20.4
Cc1ccccc1OCCOC(=O)c1cc(S(=O)(=O)N2CCOCC2)ccc1C	-1.4	71.7*	-7.7	-3.1	3.0	.
CO[C@@H]1CN(C)C(=O)c2cc(NC(=O)c3cccc(F)c3)ccc2OC[C@H](C)NC[C@@H]1C	13.9	-3.6	10.3	-6.1	7.1	.
O=C(Nc1ccc(N2CCCC2)cc1)c1ccccc1F	0.0	.	.	.	13.8	25.8*
COc1ccccc1N1CCN(C2CCCN(C(=O)c3cccc(-c4ccco4)c3)C2)CC1 (stereo not drawn)	-1.7	44.0*	-28.5	10.9	7.8	-4.8
COc1ccc(N2CCN(C(c3cccs3)C(C)NC(=O)C(=O)N3CCOCC3)CC2)cc1 (stereo not drawn)	-10.2	?	-2.7	0.4	78.7*	-4.5
COc1ccc(-c2nc3cccc(C)n3c2NCc2ccco2)cc1OC	3.3	.	.	.	65.3*	-5.3
CC1Cc2ccccc2N1C(=S)NC(=O)c1cccc(Br)c1 (stereo not drawn)	.	.	.	.	51.2*	-2.5
Clc1ccc(C2=NCCn3nc4ccccc4c32)cc1	-5.1	?	-12.4	8.9	-8.3	-8.4
CCOC(=O)C(C)/C(C)=N\Nc1ccc([N+](=O)[O-])cc1[N+](=O)[O-] (stereo not drawn)	.	2.7	-10.6	9.7	1.1	-5.7
COc1cccc(CN2CCC3(CC2)CN(C(=O)Nc2ccc(F)cc2)[C@H](CO)c2c3c3ccc(OC)cc3n2C)c1	.	7.6	.	35.8*	-28.6	.
